The record followed here is PubChem BioAssay (NCI).

“And” between values parts separate entries of the source, which are not always exact repeats. Identical values can stand only once. Compounds without any hit were thinned out: in the full panel of roughly 83,000, 20% have a hit.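 Cells were grown in 96-well plates and exposed to the test compound at a single concentration for 48 hours; results are reported as percent growth, with values below 10 considered active.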 A number with no mark means an inactive call. The source made the active and inactive calls.

Test systems include T-47D breast; BT-549 breast; MDA-MB-435 melanoma; SW-620 colon; MCF7 breast; HCT-116 colon; HCC-2998 colon; KM12 colon.
Holding throughout (assay): NCI-60 one-dose screen, 48 h (100 = growth as untreated, 0 = no growth, -100 = all killed)
What all share (settings): 10 µM unless noted

With `Nn1c(-c2ccc(Cl)cc2)nc2c(-c3ccc(Cl)cc3)nc3ccc(Cl)cc3c2c1=O`, the growth in the assay on T-47D breast was 9.59% (active); with BT-549 breast it was 45.1%; in the assay on MDA-MB-435 melanoma, 37.4%; with SW-620 colon, -66.1% (active); in the assay with MCF7 breast, 21.7%; with HCT-116 colon, -100% (active). Further, the growth in the assay on HCC-2998 colon is 372%; with KM12 colon it was 36.9%.
For the compound `COCCn1cc(-c2nc(-c3cn(CCOC)c4ncccc34)cs2)c2ccccc21`, the growth in the assay on T-47D breast is -3.64% (active); in the assay with BT-549 breast, 77.7%; in the assay with MDA-MB-435 melanoma it was 108%; with SW-620 colon, 115%; in the assay on MCF7 breast it was 10.5%; in the assay on HCT-116 colon, 79.9%. For the same compound, the growth with HCC-2998 colon is 42.2%; in the assay on KM12 colon, 21.1%.
With `COC(=O)/C=C1/SC(=Nc2ccc([N+](=O)[O-])cc2)N(CCc2c[nH]c3ccccc23)C1=O`, the growth with T-47D breast is 46.5%; in the assay on BT-549 breast, 60.8%; in the assay on MDA-MB-435 melanoma, 55.5%; in the assay on SW-620 colon, 47.3%; with MCF7 breast it was 20.1%; in the assay on HCT-116 colon it was 21.8%. In addition, the growth in the assay with HCC-2998 colon is 78.3%; in the assay with KM12 colon it was 66.4%.
On to `COC(=O)c1c2c(c(C)[n+]([O-])c1C)C(=O)C(NCCN1CCOCC1)=CC2=O`, for which the growth in the assay with T-47D breast is 80.6%; in the assay with BT-549 breast it was 91.4%; in the assay with MDA-MB-435 melanoma it was 49.9%; in the assay with SW-620 colon it was 64.3%; with MCF7 breast, 55.9%; with HCT-116 colon it was 28.3%. Besides, the growth is 74.1% in the assay with HCC-2998 colon and 71.6% in the assay on KM12 colon.
For `C[N+]1=C(/C=C\C=C\c2ccccc2)C(C)(C)c2ccccc21`, the growth in the assay on T-47D breast is -1.09% (active); in the assay with BT-549 breast, 22.5%; in the assay on MDA-MB-435 melanoma, 9.04% (active); in the assay on SW-620 colon it was 19.8%; in the assay on MCF7 breast it was 7.58% (active); with HCT-116 colon, 14.3%. For the same compound, the growth in the assay with HCC-2998 colon was 47.9%; with KM12 colon it was 22.2%.
With `CCN(C(=O)N1CCN(c2cc3c(cc2F)c(=O)c(C(=O)O)cn3C2CC2)CC1)c1nc(-c2ccccc2)cs1`, the growth with T-47D breast is 55.4%; with BT-549 breast, -9.57% (active); with MDA-MB-435 melanoma it was 27.3%; in the assay on SW-620 colon, 23.3%; with MCF7 breast, 14.9%; in the assay on HCT-116 colon, 6.31% (active). For the same compound, the growth in the assay with HCC-2998 colon was 21%; in the assay on KM12 colon, 21.1%.
Consider `COc1ccc(-c2ccc(-c3ccc(C(=N)N)cn3)s2)cc1Cl`, for which the growth in the assay on T-47D breast is -43.4% (active); with BT-549 breast, 107%; in the assay with MDA-MB-435 melanoma, -96.9% (active); in the assay with SW-620 colon it was -87.5% (active); with MCF7 breast, -68.9% (active); with HCT-116 colon it was -62.6% (active). For the same compound, the growth is -80.9% (active) with HCC-2998 colon and -45.3% (active) with KM12 colon.
Turning to `O=C(N=Nc1c(O)[nH]c2ccccc12)Nc1ccccc1Cl`, the growth with T-47D breast is 42%; in the assay on BT-549 breast it was 96.6%; in the assay with MDA-MB-435 melanoma it was 84.5%; in the assay on SW-620 colon it was 85.2%; in the assay on MCF7 breast, 19.8%; with HCT-116 colon, 89.8%. In addition, the growth in the assay with HCC-2998 colon was 78.2%; with KM12 colon it was 53.6%.
Take `CC[C@@H]1NC(=O)[C@H]([C@H](O)[C@H](C)C/C=C/c2ccc(CN3C(=O)C(C)=C(C)C3=O)cc2)N(C)C(=O)[C@H](C(C)C)N(C)C(=O)[C@H](CC(C)C)N(C)C(=O)[C@H](CC(C)C)N(C)C(=O)[C@@H](C)NC(=O)[C@H](C)NC(=O)[C@H](CC(C)C)N(C)C(=O)[C@H](C(C)C)NC(=O)[C@H](CC(C)C)N(C)C(=O)CN(C)C1=O`: the growth with T-47D breast is 54.7%; with BT-549 breast, 82.4%; in the assay with MDA-MB-435 melanoma it was 82.7%; in the assay with SW-620 colon, 97.7%; in the assay with MCF7 breast it was 50.9%; in the assay on HCT-116 colon it was 54.8%. The values for the growth with HCC-2998 colon and in the assay with KM12 colon were 87.2% and 78.7%, respectively.
Take `Cc1cc(N2CCCCC2)nc(NCc2cc(Nc3ccnc4cc(Cl)ccc34)ccc2F)n1`: the growth with T-47D breast is -60.6% (active); in the assay with BT-549 breast, 15.5%; in the assay with MDA-MB-435 melanoma it was -86.7% (active); in the assay on SW-620 colon it was -19.2% (active); in the assay on MCF7 breast, -37.5% (active); in the assay with HCT-116 colon, -62.8% (active). Further, the growth with HCC-2998 colon is -16% (active); with KM12 colon, 7.38% (active).
In the case of `COc1ccc(NC(=O)Nc2ccccc2CNc2nc(Nc3ccc(OCCN4CCCC4)cc3)ncc2Cl)cc1`, the growth was 27.2% in the assay with T-47D breast; 32% in the assay with BT-549 breast; -70.9% (active) in the assay on MDA-MB-435 melanoma; 2.1% (active) with SW-620 colon; -60.5% (active) in the assay on MCF7 breast; -20.1% (active) in the assay with HCT-116 colon. Further, the growth in the assay on HCC-2998 colon was 16.3%; in the assay on KM12 colon, 0.945% (active).
As for `COC(=O)/C=C1/SC(N2N=C(c3cccs3)CC2c2ccc(F)cc2)=NC1=O` (configuration not stated), the growth in the assay with T-47D breast is 38.9%; with BT-549 breast, 66.1%; with MDA-MB-435 melanoma, 43.2%; in the assay on SW-620 colon it was 3.45% (active); in the assay on MCF7 breast, 10.1%; in the assay with HCT-116 colon, -15.3% (active). Further, the growth in the assay with HCC-2998 colon was 33.7%; with KM12 colon it was 30.5%.
Consider `N=C1/C(=C2\NC3C=CC=CC3S2)C(c2ccc(Cl)cc2)C2C(=O)N(c3ccccc3)C(=S)N12` (configuration not stated), for which the growth is 102% in the assay on T-47D breast; 95.4% in the assay on BT-549 breast; 108% in the assay on MDA-MB-435 melanoma; 104% in the assay with SW-620 colon; 94.1% with MCF7 breast; 101% in the assay on HCT-116 colon. In addition, the growth in the assay on HCC-2998 colon was 99.1%; with KM12 colon it was 108%.
`CC(=O)N1N=C(c2ccc(Nc3nc(Nc4ccc(F)cc4)nc(Nc4ccc(Cl)cc4)n3)cc2)CC1c1ccc(N(C)C)cc1` (configuration not stated): the growth in the assay on T-47D breast was 24.3%; in the assay on BT-549 breast it was 69.5%; in the assay with MDA-MB-435 melanoma it was 18.7%; with SW-620 colon it was 78.5%; with MCF7 breast, 29.9%; in the assay on HCT-116 colon it was 130% and 24.2%. The growth was 22% with HCC-2998 colon and 55.5% in the assay on KM12 colon.
